Experimental findings from PubChem BioAssay (NCI) are described below.

Some test systems named below: HCT-15 colon; HT29 colon; SNB-75 CNS; SNB-19 CNS; U251 CNS; PC-3 prostate; SK-MEL-5 melanoma; UACC-62 melanoma; LOX IMVI melanoma; SK-MEL-28 melanoma; SK-MEL-2 melanoma; EKVX NSCLC; SN12C renal; UO-31 renal; TK-10 renal; ACHN renal; CAKI-1 renal; A498 renal; CCRF-CEM leukemia; MOLT-4 leukemia.
Assay in all cases: NCI-60 one-dose screen, 48 h (100 = growth as untreated, 0 = no growth, -100 = all killed)
Common to all, as to conditions: 10 µM

This is part of a sample that, as a whole, favours compounds with a hit. Of some 83,000 tested, about 20% had one in any assay.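 Testing used 96-well plates and a 48-hour single-concentration exposure. Example: -40 means 40% of the starting cells died.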 Unmarked numbers belong to inactive results. The source made the active and inactive calls. Rule for the calls: active = growth percent below 10; inactive = the rest.

As to `Cc1ccc(-c2nc(Nc3ccc(C)c(S(N)(=O)=O)c3)c3ccccc3n2)cc1`, the growth in the test on HCT-15 colon was 50.7%; in the test on HT29 colon, 43.1%; in the test on SNB-75 CNS, 116%; in the test with SNB-19 CNS, 91.4%; with U251 CNS it was 18.6%; in the test with PC-3 prostate, 43.9%. Besides, the growth is 86.7% in the test with SK-MEL-5 melanoma; 87.8% in the test on UACC-62 melanoma; 2.94% (active) with LOX IMVI melanoma; 113% with SK-MEL-28 melanoma; 118% in the test on SK-MEL-2 melanoma; 81.1% in the test with EKVX NSCLC. For the same molecule, the growth in the test on SN12C renal was 69%; with UO-31 renal it was 85.9%; in the test on TK-10 renal, 120%; in the test on ACHN renal, 64.1%; with CAKI-1 renal, 91%; in the test with A498 renal, 106%. The values for the growth in the test on CCRF-CEM leukemia and with MOLT-4 leukemia were 85.1% and 71.5%, respectively.
In the case of `COc1ccc(-c2cc(C(=O)N=Nc3c(O)[nH]c4ccccc34)c3ccccc3n2)cc1`, the growth in the test on HCT-15 colon was -83.1% (active); in the test with HT29 colon, -15.1% (active); with SNB-75 CNS it was 53.7%; with SNB-19 CNS, -38.8% (active); with U251 CNS, -67.6% (active); in the test with PC-3 prostate, 2.92% (active). In addition, the growth in the test on SK-MEL-5 melanoma was 47.3%; with UACC-62 melanoma, 39.5%; in the test on LOX IMVI melanoma it was -73.6% (active); with SK-MEL-28 melanoma, -41% (active); with SK-MEL-2 melanoma, 64.9%; with EKVX NSCLC it was -12.7% (active). Moreover, the growth with SN12C renal is -38.8% (active); with UO-31 renal, 24.5%; with TK-10 renal it was 19.2%; in the test with ACHN renal it was -64.2% (active); with CAKI-1 renal, -58.8% (active); in the test on A498 renal, 112%. The growth with CCRF-CEM leukemia was 49%; in the test with MOLT-4 leukemia it was 45.1%.
Regarding `COc1cc(/C=C/C(=O)c2ccc(C(F)(F)F)cc2)ccc1Oc1nc(Nc2ccc(F)cc2)nc(N(C)C)n1`, the growth in the test with HCT-15 colon was 70%; with HT29 colon, 74.1%; in the test on SNB-75 CNS it was 99.7%; with SNB-19 CNS it was 83%; with U251 CNS, 74.2%; in the test with PC-3 prostate it was 76%. Further, the growth was 61.7% in the test with SK-MEL-5 melanoma; 57.7% in the test with UACC-62 melanoma; 46.9% in the test with LOX IMVI melanoma; 85.9% in the test on SK-MEL-28 melanoma; 78.4% with SK-MEL-2 melanoma; 66% in the test with EKVX NSCLC. Besides, the growth in the test on SN12C renal is 69.6%; in the test with UO-31 renal, 50.3%; in the test on TK-10 renal, 88.5%; with ACHN renal, 84.2%; with CAKI-1 renal, 69.6%; in the test with A498 renal it was 94.4%. Besides, the values for the growth in the test on CCRF-CEM leukemia and in the test with MOLT-4 leukemia were 64.8% and 40.7%, respectively.
For `O=C(NO)c1ccc(-c2nc3ccc4[nH]ncc4c3c3c2CCCC3)cc1`, the growth with HCT-15 colon was -11% (active); in the test with HT29 colon, 6.1% (active); in the test on SNB-75 CNS, -77.1% (active); in the test on SNB-19 CNS it was -19.4% (active); with U251 CNS it was -39.1% (active); in the test with PC-3 prostate it was 15.8%. The growth with SK-MEL-5 melanoma was -88.9% (active); with UACC-62 melanoma, -65.8% (active); with LOX IMVI melanoma it was -90.6% (active); in the test with SK-MEL-28 melanoma, -55% (active); in the test with SK-MEL-2 melanoma, -89.7% (active); with EKVX NSCLC, -19.4% (active). The growth in the test on SN12C renal was -13.8% (active); in the test on UO-31 renal, -15.8% (active); with TK-10 renal, 20.2%; with ACHN renal it was 2.16% (active); in the test with CAKI-1 renal, -0.924% (active); in the test on A498 renal, -49.1% (active). Also, the growth is 5.08% (active) with CCRF-CEM leukemia and 3.76% (active) in the test with MOLT-4 leukemia.
Consider `O=C(CNc1nc(-c2ccccc2)cs1)Nc1ccc(Br)cc1`, for which the growth is -89.4% (active) in the test with HCT-15 colon; -55.8% (active) in the test with HT29 colon; -3.24% (active) in the test on SNB-75 CNS; -99.4% (active) in the test on SNB-19 CNS; -89.8% (active) in the test with U251 CNS; -27.8% (active) with PC-3 prostate. The growth was -99.8% (active) in the test on SK-MEL-5 melanoma; -84.1% (active) in the test with UACC-62 melanoma; -98.7% (active) in the test with LOX IMVI melanoma; -96.3% (active) with SK-MEL-28 melanoma; -76.8% (active) with SK-MEL-2 melanoma; -95.9% (active) in the test on EKVX NSCLC. For the same molecule, the growth in the test on SN12C renal is -90.3% (active); in the test on UO-31 renal, -98.2% (active); with TK-10 renal, -95.3% (active); with ACHN renal, -100% (active); with CAKI-1 renal, -92.3% (active); with A498 renal it was -89.6% (active). The growth with CCRF-CEM leukemia was 5.21% (active); in the test on MOLT-4 leukemia it was -12.4% (active).
For the molecule `CN1CCc2c(sc3ncnc(N/N=C/c4ccc5ccccc5c4)c23)C1`, the growth in the test on HCT-15 colon was 2.05% (active); with HT29 colon, 20.4%; with SNB-75 CNS, 76.4%; with SNB-19 CNS it was 74.2%; in the test on U251 CNS, -4.86% (active); in the test on PC-3 prostate, 102%. For the same molecule, the growth with SK-MEL-5 melanoma was 97.9%; with UACC-62 melanoma, 79.1%; with LOX IMVI melanoma, 9.53% (active); in the test with SK-MEL-28 melanoma, 100%; with SK-MEL-2 melanoma, 103%; in the test on EKVX NSCLC it was 90.4%. Moreover, the growth was 72.4% with SN12C renal; 60.5% with UO-31 renal; 110% with TK-10 renal; 67.2% in the test on ACHN renal; 78.2% in the test with CAKI-1 renal; 106% in the test on A498 renal. For the same molecule, the growth in the test with CCRF-CEM leukemia is 40.6%; with MOLT-4 leukemia, 63.6%.
